The source of these data is PubChem BioAssay (EPA / NIEHS).

Test [1] is described as follows: BSK_LPS_PGE2: BioMAP Diversity Plus: LPS Assay for Prostaglandin E2 (PGE2) Biomarker Activity (AID 2283082). The following applies: primary human HUVEC with PBMC; actives raise or lower the signal. Put shortly: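 HUVEC plus human PBMC co-culture stimulated with LPS; secreted PGE2 quantified by ELISA 24 h after chemical dosing. Activity fitted bidirectionally against DMSO baseline; parallel SRB staining (0.1% SRB after 10% TCA fixation, 560 nm) flags overt cytotoxicity.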

Read-out in test [2]: Macrophage colony-stimulating factor (MCSF), CSF1 (gene 1435)
As to the kind of experiment: BSK_LPS_MCSF: BioMAP Diversity Plus: LPS Assay for Macrophage colony-stimulating factor (MCSF) Biomarker Activity (AID 2283083). The following applies: primary human HUVEC with PBMC; actives raise or lower the signal. Put shortly:
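HUVEC + PBMC co-culture (human primary), 24 h post-dose; M-CSF by ELISA; gain/loss of signal fitted bidirectionally vs DMSO baseline.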

Read-out in test [3]: Tissue Factor, F3 (gene 2152)
As to the kind of experiment: BSK_LPS_TissueFactor: BioMAP Diversity Plus: LPS Assay for Tissue Factor Biomarker Activity (AID 2283084). The following applies: primary human HUVEC with PBMC; actives raise or lower the signal. Put shortly: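 HUVEC/PBMC co-culture, LPS-activated; CD142 ELISA read 24 h post-dose; bidirectional curve fit vs DMSO negative control.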

Read-out in test [4]: Tumor necrosis factor (Homo sapiens) (UniProt P01375)
As to the kind of experiment: BSK_LPS_TNFa: BioMAP Diversity Plus: LPS Assay for Tumour Necrosis Factor alpha (TNFa) Biomarker Activity (AID 2283085). The following applies: primary human HUVEC with PBMC; actives raise or lower the signal. Put shortly: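 Human umbilical vein endothelial cells co-cultured with PBMC and stimulated with LPS. TNFa was measured by ELISA 24 h after chemical dosing, fitted bidirectionally relative to DMSO.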

Read-out in test [5]: Vascular cell adhesion molecule 1 (VCAM1), VCAM1 (gene 7412)
As to the kind of experiment: BSK_LPS_VCAM1: BioMAP Diversity Plus: LPS Assay for Vascular cell adhesion molecule 1 (VCAM1) Biomarker Activity (AID 2283086). The following applies: primary human HUVEC with PBMC; actives raise or lower the signal. In outline: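 Human umbilical vein endothelial cells co-cultured with PBMC and stimulated with LPS; VCAM-1 measured by ELISA 24 h after dosing. Bidirectional curve fitting against DMSO baseline; cytotoxicity tracked in parallel by SRB total-protein staining.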

Read-out in a further test: CD38, CD38 (gene 952)
As to the kind of experiment: BSK_SAg_CD38: BioMAP Diversity Plus: SAg Assay for CD38 Biomarker Activity (AID 2283087). The following applies: primary human HUVEC with PBMC; actives raise or lower the signal. Put shortly: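 Human HUVEC plus PBMC co-culture stimulated with superantigen; CD38 measured by ELISA 24 h after chemical dosing. Fluorescence read-out, bidirectional fit against DMSO; cytotoxicity tracked in parallel by SRB and Alamar Blue.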

Read-out in a further test: CD40, CD40 (gene 958)
In words: BSK_SAg_CD40: BioMAP Diversity Plus: SAg Assay for CD40 Biomarker Activity (AID 2283088). The following applies: primary human HUVEC with PBMC; actives raise or lower the signal. In outline:
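HUVEC/PBMC co-culture, 24 h post-dose; CD40 by ELISA, fluorescence intensity; bidirectional fit vs DMSO negative control.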

Read-out in the next test: CD69, CD69 (gene 969)
As to the kind of experiment: BSK_SAg_CD69: BioMAP Diversity Plus: SAg Assay for CD69 Biomarker Activity (AID 2283089). The following applies: primary human HUVEC with PBMC; actives raise or lower the signal. In outline: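 Values derive from bidirectional fitting relative to DMSO vehicle. Cells: umbilical vein endothelium plus peripheral blood mononuclear cells, treated 24 h before fluorescent ELISA for CD69.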

Read-out in test [6]: Monocyte Chemoattractant Protein-1 (MCP1), CCL2 (gene 6347)
As to the kind of experiment: BSK_SAg_MCP1: BioMAP Diversity Plus: SAg Assay for Monocyte Chemoattractant Protein-1 (MCP1) Biomarker Activity (AID 2283090). The following applies: primary human HUVEC with PBMC; actives raise or lower the signal. In outline:
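MCP-1 levels in the endothelial–PBMC SAg co-culture were quantified by ELISA at 24 h post-dosing; both increases and decreases versus DMSO scored. Cytotoxicity monitored by SRB total protein in parallel cultures.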

Read-out in test [7]: E-selectin (Homo sapiens) (UniProt P16581)
As to the kind of experiment: BSK_SAg_Eselectin: BioMAP Diversity Plus: SAg Assay for Eselectin Biomarker Activity (AID 2283091). The following applies: primary human HUVEC with PBMC; actives raise or lower the signal. In outline: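 E-selectin ELISA readout at 24 h post-dosing in human umbilical vein endothelial cell/PBMC co-culture; gain or loss of signal fitted relative to DMSO baseline.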

Read-out in test [8]: Monokine induced gamma interferon (MIG), CXCL9 (gene 4283)
In words: BSK_SAg_MIG: BioMAP Diversity Plus: SAg Assay for Monokine induced gamma interferon (MIG) Biomarker Activity (AID 2283092). The following applies: primary human HUVEC with PBMC; actives raise or lower the signal. In outline:
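Values reflect bidirectional fitting of ELISA-measured MIG against DMSO vehicle, taken 24 h after dosing of a co-culture of human umbilical vein endothelial cells and peripheral blood mononuclear cells.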

Test [9] is described as follows: BSK_SAg_PBMCCytotoxicity: PBMC Cytotoxicity Assessment in the BioMAP Diversity Plus: SAg Assay (AID 2283093).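 Further: PBMC viability measured as Alamar Blue reduction fluorescence at 546/580 nm; fitted both ways against DMSO so a hit may be loss or gain of signal.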 As to conditions: primary human HUVEC with PBMC. Put shortly:
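Human umbilical vein endothelial cells co-cultured with PBMC; PBMC (75,000/well) pre-treated with compound 1 h, then activated with SEB and TSST-1 (20 ng/mL final each) for 90 h. Alamar Blue added 6 h, fluorescence 546/580 nm; bidirectional fit versus DMSO.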

Read-out in test [10]: Interleukin-8 (IL8), CXCL8 (gene 3576)
As to the kind of experiment: BSK_SAg_IL8: BioMAP Diversity Plus: SAg Assay for Interleukin-8 (IL8) Biomarker Activity (AID 2283094). The following applies: primary human HUVEC with PBMC; actives raise or lower the signal. Put shortly: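 Human umbilical vein endothelial cells co-cultured with PBMC, stimulated with superantigen; IL-8 measured by ELISA 24 h after chemical dosing. Bidirectional fitting versus DMSO; SRB staining in parallel cultures tracks cytotoxicity.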

Test [11] can be described thus: BSK_SAg_Proliferation: Cell Proliferation Assessment in the BioMAP Diversity Plus: SAg Assay (AID 2283095). The following applies: primary human HUVEC with PBMC. Put shortly: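 Human umbilical vein endothelial cells co-cultured with PBMC; sulforhodamine B total-protein staining (0.1% SRB after 10% TCA fixation, absorbance 560 nm) at 96 h in sub-confluent culture. Fitted bidirectionally against DMSO.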

The nature of test [12]: BSK_SAg_SRB: Viability Assessment in the BioMAP Diversity Plus: SAg Assay (AID 2283096).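 Further: cells read one day after compound addition; hits may be either gain or loss of signal compared with DMSO.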 As to conditions: primary human HUVEC with PBMC. Put shortly: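 Endothelial/PBMC primary human co-culture; compound 24 h; fix 10% TCA, stain 0.1% SRB, A560; protein content as cytotoxicity proxy; bidirectional curve fit, DMSO = baseline.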

Each structure is given as a SMILES string. Calls of active or inactive are those of the source. How the source made its calls: active means hit-call score of the fitted dose curve at least 0.9, where 1 is the maximum; inactive means score below 0.9.

Chain of E-selectin (Homo sapiens) (P16581 whole entry, looked up): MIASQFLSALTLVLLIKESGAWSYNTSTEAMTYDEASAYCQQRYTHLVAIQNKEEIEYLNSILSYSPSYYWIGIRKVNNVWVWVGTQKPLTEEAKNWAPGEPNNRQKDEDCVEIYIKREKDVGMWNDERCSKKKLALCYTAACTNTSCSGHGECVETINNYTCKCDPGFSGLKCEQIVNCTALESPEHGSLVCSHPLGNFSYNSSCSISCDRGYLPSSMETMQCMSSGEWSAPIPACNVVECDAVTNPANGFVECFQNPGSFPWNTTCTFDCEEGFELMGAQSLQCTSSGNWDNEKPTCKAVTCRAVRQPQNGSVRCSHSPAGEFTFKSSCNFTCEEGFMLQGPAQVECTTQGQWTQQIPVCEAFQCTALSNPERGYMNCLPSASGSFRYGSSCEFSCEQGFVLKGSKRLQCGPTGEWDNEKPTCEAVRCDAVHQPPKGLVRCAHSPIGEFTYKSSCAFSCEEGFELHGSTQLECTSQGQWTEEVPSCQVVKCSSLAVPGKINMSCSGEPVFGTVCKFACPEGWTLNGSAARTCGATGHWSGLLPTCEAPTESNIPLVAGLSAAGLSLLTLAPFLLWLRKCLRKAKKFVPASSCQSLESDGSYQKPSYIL
Chain of Tumor necrosis factor (Homo sapiens) (P01375 whole entry, looked up): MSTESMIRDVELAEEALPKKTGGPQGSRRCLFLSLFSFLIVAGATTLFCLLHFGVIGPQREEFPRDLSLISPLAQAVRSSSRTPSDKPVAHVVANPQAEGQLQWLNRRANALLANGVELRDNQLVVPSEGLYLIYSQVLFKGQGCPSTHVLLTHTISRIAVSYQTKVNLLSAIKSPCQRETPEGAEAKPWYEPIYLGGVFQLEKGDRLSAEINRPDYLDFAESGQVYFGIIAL

Turning to `c1ccc(NNc2ccccc2)cc1`, the AC50 in test [1] is 10.6 µM (active). For the same compound, the outcome is “inactive” in [2]; “inactive” in test [3]; “inactive” in [4]; “inactive” in test [5]; “inactive” with CD38, CD38 (gene 952); “inactive” with CD40, CD40 (gene 958). Further, the outcome was “inactive” with CD69, CD69 (gene 969); “inactive” in test [6]; “inactive” in test [7]; “inactive” in test [8]; “inactive” in test [9]; “inactive” in [10]. For the same compound, the result in [11] and in test [12] was inactive.

As to `C[C@]12C=CC3=C4CCC(=O)C=C4CC[C@H]3[C@@H]1CC[C@@H]2O`, the AC50 in test [1] is 7.31 µM (active); in test [2], 9.08 µM (active); in test [5], 10.3 µM (active); with CD38, CD38 (gene 952), 4.63 µM (active); with CD40, CD40 (gene 958), 9.73 µM (active); in test [12], 7.24 µM (active). For the same compound, the outcome in [3] was “inactive”; in test [4] it was “inactive”; in the test with CD69, CD69 (gene 969), “inactive”; in [6], “inactive”; in test [7] it was “inactive”; in [8], “inactive”. Also, the result in test [9], in test [10] and in test [11] was inactive.

As for `O=C(Oc1ccc(Br)cc1)N1CCN2CCC1CC2`, the outcome in [1] was “inactive”; in test [2] it was “inactive”; in test [3], “inactive”; in [4], “inactive”; in test [5] it was “inactive”; with CD38, CD38 (gene 952), “inactive”. The outcome with CD40, CD40 (gene 958) was “inactive”; in the test with CD69, CD69 (gene 969), “inactive”; in test [6], “inactive”; in [7], “inactive”; in [8] it was “inactive”; in test [9], “inactive”. Further, the result in test [10], in test [11] and in [12] was inactive.

With `Brc1ccc(Oc2ccccc2)cc1`, the outcome in test [1] is “inactive”; in [2] it was “inactive”; in test [3], “inactive”; in [4], “inactive”; in [5] it was “inactive”; with CD38, CD38 (gene 952), “inactive”. In addition, the outcome with CD40, CD40 (gene 958) is “inactive”; in the test with CD69, CD69 (gene 969), “inactive”; in [6], “inactive”; in [7], “inactive”; in test [8], “inactive”; in [9], “inactive”. The result in [10], in test [11] and in test [12] was inactive.

As to `CN(C)[C@@H]1C(=O)C(C(N)=O)=C(O)[C@@]2(O)C(=O)C3=C(O)c4c(O)cccc4[C@@](C)(O)[C@H]3C[C@@H]12`, the outcome is “inactive” in test [1]; “inactive” in test [2]; “inactive” in test [3]; “inactive” in test [4]; “inactive” in [5]; “inactive” with CD38, CD38 (gene 952). Besides, the outcome with CD40, CD40 (gene 958) is “inactive”; with CD69, CD69 (gene 969), “inactive”; in test [6] it was “inactive”; in test [7], “inactive”; in [8] it was “inactive”; in [9], “inactive”. For the same compound, the outcome in test [10], in test [11] and in test [12] was inactive.

As for `Cc1ccc([N+](=O)[O-])cc1`, the outcome in test [1] was “inactive”; in test [2], “inactive”; in test [3], “inactive”; in test [4], “inactive”; in test [5], “inactive”; with CD38, CD38 (gene 952), “inactive”. Moreover, the outcome with CD40, CD40 (gene 958) is “inactive”; with CD69, CD69 (gene 969), “inactive”; in test [6], “inactive”; in test [7] it was “inactive”; in test [8], “inactive”; in test [9], “inactive”. Besides, the result in [10], in [11] and in test [12] was inactive.

For the compound `c1ccc2c(c1)oc1ccccc12`, the outcome is “inactive” in test [1]; “inactive” in [2]; “inactive” in test [3]; “inactive” in test [4]; “inactive” in test [5]; “inactive” in the test with CD38, CD38 (gene 952). Further, the outcome with CD40, CD40 (gene 958) was “inactive”; in the test with CD69, CD69 (gene 969) it was “inactive”; in test [6] it was “inactive”; in [7], “inactive”; in test [8], “inactive”; in test [9], “inactive”. The outcome in test [10], in test [11] and in test [12] was inactive.

Turning to `CCCCCCCCCCCCCN1CC(C)OC(C)C1` (stereo not given), the outcome in test [1] was “inactive”; in test [2] it was “inactive”; in [3], “inactive”; in test [4], “inactive”; in test [5], “inactive”; with CD38, CD38 (gene 952), “inactive”. In addition, the outcome is “inactive” with CD40, CD40 (gene 958); “inactive” in the test with CD69, CD69 (gene 969); “inactive” in [6]; “inactive” in test [7]; “inactive” in [8]; “inactive” in test [9]. The result in test [10], in test [11] and in test [12] was inactive.
